KB-V1 MDR tox: KB-V1 MDR subline cytotoxicity. Potency, µM (titrated, usually from 46.1 µM), most hits filed as cytotoxic. KB-V1 MDR cells viability, CellTiter-Glo, 72 h. AID 1347076. 400,000 compounds, 3.4% hits; also: nearly all actives have a fitted effect of over 60% in size
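Luminescent ATP read-out (CellTiter-Glo, 10 min) measures survival of drug-selected KB-V1 MDR cells after 72 h, 37 degrees C compound exposure. Medium: phenol-red-free DMEM, 10% FBS. Values from fitted concentration-response curves.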
HT1080 IDH1KD tx: kills HT-1080 cells with IDH1 knockdown. HT-1080 IDH1 knockdown viability, ATP luminescence, 48 h. Potency, µM (doses to about 46.1 µM), usual class: cytotoxic. 360,000 compounds, 2% hits. AID 686971
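% activity derives from luminescence (CellTiter-Glo), normalised to DMSO and no-cell wells. HT-1080-IDH1KD cells, 750/well, had 48 h compound exposure at 37 °C.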
HT1080-NT tox: kills 2HG-producing HT-1080-NT fibrosarcoma cells. HT-1080-NT fibrosarcoma viability, CellTiter-Glo ATP luminescence, 48 h. 360,000 compounds, 1.6% hits. AID 686970. Potency, µM (top dose mostly 46.1 µM), usual class: cytotoxic;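 also: NT is the 2HG producing partner of a matched IDH1 knockdown line; nearly all actives have a fitted effect of over 55% in size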
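Viability of the 2HG-overproducing fibrosarcoma line after 48 hours of compound exposure at 37 degrees C was determined by luminescence with CellTiter-Glo, and concentration-effect curves were then fitted and categorized.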
S2 tox: viability counter-screen for ATXN expression inhibitors. S2 cells (HEK-293 line with an ATXN2-luciferase reporter) viability, CellTiter-Fluor protease fluorescence, 24 h. Potency, µM (series often up to 56.7 µM), most hits filed as cytotoxic. 400,000 compounds, 0.49% hits; also: nearly all actives have a fitted effect of over 40% in size
ATXN2 expr inh: ATXN2 expression inhibition. Potency, µM (series often up to 57 µM), most hits filed as inhibitors. HEK-293 ATXN2-luciferase reporter, luminescence, 24 h. 360,000 compounds, 0.72% hits; also: nearly all actives have a fitted effect of over 55% in size
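ATXN2-luciferase reporter cells (luciferase flanked by upstream and downstream ATXN2 gene portions) were treated 24 h at 37 °C with compounds at up to 57 uM. SteadyGlo luminescence gave expression; GF-AFC fluorescence gave viability.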
KB-3-1 tox: kills parental KB-3-1 adenocarcinoma cells; KB-3-1 viability, CellTiter-Glo ATP luminescence, 72 h; Potency, µM (highest dose often 46.1 µM), usual class: cytotoxic; 400,000 compounds, 1.4% hits; AID 1347075; also: nearly all actives have a fitted effect of over 60% in size
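Multi-concentration cytotoxicity screen in KB-3-1 cells grown in DMEM lacking phenol red with 10% FBS. After 72 h at 37 °C with compound, ATP-dependent luminescence was recorded.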
A number is an active result; i = inactive; ? = inconclusive; nt = no result shown; ! = not active in a repeat; [ ] = remark or other dose. Rows were chosen to be rich in hits. Some 6.2% of all compounds tested hit in one or more screens of this group. Calls follow the shape of the dose curve; as a rule, active = well fitted curve in the direction sought with a large enough effect; inconclusive = small, poorly fitted or top-dose-only effect, or another doubt; inactive = no such curve, though single readings can be large; an effect the other way counts as inactive or inconclusive.

SMILES | KB-V1 MDR tox | HT1080 IDH1KD tx | HT1080-NT tox | S2 tox | ATXN2 expr inh | KB-3-1 tox
C=CCn1c(SCC(=O)Nc2cc(C)on2)nc2sc3c(c2c1=O)CCCC3 | i | i | i | i | i | i
COc1ccc(CC(=O)O/N=C(\N)c2ccncc2)cc1OC | i | i | i | i | nt | i
O=C(c1ccncc1)N1N=C(c2ccc(Br)cc2)CC1c1ccccc1O (centres undefined) | 20.6µM | ? | ? | i | ? | i
Cc1nn(-c2ccccn2)c2c1-c1nc(N)ncc1CC2 | i | i | i | i | i | i
CCCCn1cnc2c([nH]c3cc(OC)ccc32)c1=O | ? | i | i | i | i | i
Cc1ccc(N(CC(=O)Nc2ccccc2-c2ccccc2)S(=O)(=O)c2ccccc2)cc1 | 23µM | i[9.24 µM] | i | i | i | i
O=C(CNc1cccc(C(F)(F)F)c1)Nc1cccc(S(=O)(=O)N2CCCC2)c1 | ? | i | i | i | ? | ?
COc1cc(NC(=O)c2ccccn2)cc(OC)c1OC | i | i | i | i | nt | i
CCOc1cc(CNCc2ccccn2)cc(Cl)c1OCC | i | i | i | i | i | i
CN(Cc1cccs1)c1ncnc2ccc(-c3ccc4cn(C)nc4c3)cc12 | i | nt | nt | nt | nt | ?
CCN1CCN(C(=O)c2cnn(-c3ccc(F)cc3)c2-n2cccc2)CC1 | i | nt | nt | i | i | i
Cc1ccc(NCC(=O)N/N=C\C(Br)=C\c2ccccc2)cc1 | i | 16µM | ? | ? | ? | i
O=C(Nc1ccccc1-c1nc2ccccc2s1)c1ccc(F)cc1 | ? | nt | nt | ? | i | i
CC(C)(C)c1csc(NC(=O)Cc2ccc(S(=O)(=O)N3CCOCC3)s2)n1 | ? | ? | i | i | i | i
Nc1ncn([C@@H]2O[C@H](CO)[C@@H](O)[C@H]2O)c(=O)n1 | ? | 1.8µM | 1.6µM | i | 6.3µM! | ?
COc1cccc(C(=O)NCC2Cc3cccc(-c4cccnc4)c3O2)c1 (centres undefined) | nt | nt | nt | i | nt | nt
CC1CCCN(C(=O)c2ccc3c(=O)n(C4CCCC4)c(=S)[nH]c3c2)C1 (centres undefined) | i | i | i | i | i | i
O=C(N1CCN(c2ccccn2)CC1)N1c2ccccc2Sc2ccccc21 | 1.84µM | 0.891µM | 0.891µM | i | i | 0.581µM
CCOC(=O)c1c(C)sc2c1N(C(=O)CN(CC)CC)c1cc(Cl)ccc1S2 | i | ? | ? | ? | 32µM | ?
Cc1cc(C(F)F)n2nc(C(=O)Nc3cccc(Cl)c3C)nc2n1 | i | nt | nt | i | i | i
COc1ccccc1NC(=O)CSc1oc(-c2ccccc2)nc1S(=O)(=O)c1ccc(C)cc1 | i | nt | nt | i | i | i
CCOC(=O)c1ccc(NC(=O)CN2c3ccccc3S(=O)(=O)c3ccccc32)cc1 | i | nt | nt | ? | ? | i
Cc1ccccc1-n1c(-c2ccoc2C)n[nH]c1=S | i | i | i | i | i | i
COc1ccc(C2CC(=O)c3c([nH]c(C(=O)OC(C)C)c3C)C2)cc1OC (centres undefined) | 2.6µM | i | i | i | i | i
COc1ccc2ccc3c(c2c1)N=CC1(O3)N(C)c2ccccc2C1(C)C (centres undefined) | ? | 6.31µM | 7.94µM | i | i | i
SMILES | KB-V1 MDR tox | HT1080 IDH1KD tx | HT1080-NT tox | S2 tox | ATXN2 expr inh | KB-3-1 tox
Cc1ccnc(N2CCCC(C(=O)Nc3nnc(C)s3)C2)n1 (centres undefined) | i | i | i | i | i | i
COc1ccc(Br)cc1CNC(=O)c1cc2ccccn2n1 | i | nt | nt | i | i | i
CCOC(=O)/C=C1\CN(Cc2ccc(OC)cc2)S(=O)(=O)c2ccc(C(F)(F)F)cc21 | ? | nt | nt | nt | nt | i
O=C(NNc1ccccc1F)c1ccccc1 | ? | 9.2µM | ? | i | i | i
Cc1cccc2cc3c(N)c(C(=O)N4CCOCC4)sc3nc12 | 3.66µM | ? | ? | i | i | 2.91µM
OC(c1cccc(CN2CCCCC2)c1)c1ncc(-c2cccc3ccccc23)[nH]1 (centres undefined) | i | ? | 16µM | i | i | i
CC(=NO)C1CCC2C3CCC4=CC(=NO)CCC4(C)C3C(O)CC12C (centres undefined) | 21µM | i | i | i | i | ?
Cc1cccc(NC(=O)CSCC(=O)Nc2ccccc2N2CCCCC2)c1 | 16.4µM | i | i | i | i | ?
CCN(c1ccccc1)c1nnc(NC(=O)Nc2cccc(Cl)c2C)s1 | i | nt | nt | nt | nt | i
CCc1cccc(NC(=O)CCc2c(C)nc3c(-c4ccccc4)c(C)nn3c2C)c1 | i | nt | nt | i | i | i
COc1cccc(NC(=O)Nc2ccc(C(C)(C)C)cc2)c1 | i | ? | 16.4µM | ? | i | ?
O=P(Cc1ccccc1)(Cc1ccccc1)c1ccccc1 | 18.4µM | i | i | i | i | i
CCOC(=O)N1CCc2c(sc(NCc3sccc3C)c2C(=O)Nc2ccccc2OCC)C1 | i | nt | nt | ? | i | i
CC(=O)N1CCC[C@H]1C(=O)N1CCc2c(cnc(C)c2CNC(=O)/C=C/c2cccs2)C1 | nt | nt | nt | i | nt | nt
COc1ccc(-c2nnc(NC(=O)c3ccc(F)cc3)o2)cc1 | i | ? | i | 20µM | i | i
CCC(CC)NC(=O)c1cccc(Oc2ccccc2)c1 | 23µM | i | i | i | i | i
COc1ccc(-c2cc(C(=O)NCCc3ccccc3)c3c(-c4ccc(Cl)cc4)[nH]nc3n2)cc1 | 23µM | nt | nt | ? | i | i
CN(C)c1ccc(C=O)c(Cl)c1 | i | nt | nt | nt | nt | i
Cn1c(-n2cccc2)c(-c2c(-c3ccccc3)[nH]c3c2c(=O)n(C)c(=O)n3C)c(=O)n(C)c1=O | i | nt | nt | i | i | i
Cc1cccc(CNC(=O)c2cnn(-c3ncc(C)c(-c4cccs4)n3)c2C2CC2)n1 | nt | nt | nt | i | nt | nt
Oc1ccc(CNc2ccc(F)cc2)c2cccnc12 | i | 18.4µM | 18.4µM | i | i | ?
COc1cc(C2CC(c3cccs3)=NN2C(=O)CCl)ccc1OC(F)F (centres undefined) | 14.6µM | 2.59µM | 1.64µM | nt | ? | ?
CCOC(=O)c1ccc(Nc2nc(=O)c3cccnc3s2)cc1 | 6.51µM | 2.24µM | ? | i | i | i
Cc1ccc(C(=O)Cn2c(=N)n(CCN3CCOCC3)c3ccccc32)cc1 | i | i | i | i | i | i

Screens as filed in PubChem BioAssay.
